According to PubChem BioAssay AID463173 (ICCB-Longwood Screening Facility, Harvard Medical School, 2010):
In all, about 52,000 compounds went through this assay and about 4,300 (8.3%) were called active. The entries come from a sample that favours actives as a whole. Values without a mark were called inactive. Rule as the data show it: active = survival mostly below about 52% (no sharp cut-off); inactive = mostly above about 56%.

System: DeltatarO mutant
Test: growth inhibition of S. aureus wild type versus tarO mutant, primary screen, teichoic acid synthesis inhibitors, RN4220, OD600 (AID 463173)
Conditions: OD600, 18 h, stronger effect = lower value, screened at 18.75 µg/mL (by protocol)

Compound | survival
CN(C)c1ccc(C(CNS(=O)(=O)c2ccc(Cl)cc2)N2CCCC2)cc1 (stereo not drawn) | 0% (active)
O=C(Cn1ccn(-c2cccc(Cl)c2)c(=O)c1=O)c1ccc(F)cc1 | 59%
CCC(=O)N1c2ccccc2CC1C(=O)NCc1cccc(OC)c1OC (stereo not drawn) | 84%
CCNc1nc2ccccc2s1 | 72%
Cc1cccc(-n2c(=O)c3c4c(sc3n3cnnc23)CCCC4)c1 | 72%
CCOc1ccccc1CNS(=O)(=O)c1ccc2[nH]c(=O)ccc2c1 | 81%
CCOc1ccc(CCNC(=O)c2ccc3nc(CC)c(CC)nc3c2)cc1 | 91%
O=C1OC(Nc2ccccc2C(F)(F)F)c2ccccc21 (stereo not drawn) | 45%
O=C(NCCc1ccccc1)c1ccc(Cn2c(SCc3ccc(F)cc3)nc3cccnc32)cc1 | 95%
CCc1ccccc1NC(=O)Cn1cc(C(=O)c2ccc(Cl)cc2)c(=O)c2ccc(C)nc21 | 78%
Cc1cc(C)c2[nH]c(=O)c(C(c3nnnn3C(C)(C)C)N(CCc3ccc(F)cc3)Cc3ccco3)cc2c1 (stereo not drawn) | 87%
COC(=O)c1cc(NC(=O)Cn2nc(C)n3cccc3c2=O)cc(C(=O)OC)c1 | 87%
COc1ccc(N2CCN(C(=O)Cc3noc4ccc(C)cc34)CC2)cc1 | 42% (active)
CCOc1ccc(NC(=O)Cn2c3ncccc3c(=O)n2-c2ccc(CC)cc2)cc1 | 85%
CCN(CC)c1cc(C)c2cc(NC(=O)c3ccc(OC)c(OC)c3)ccc2n1 | 35% (active)
CCCCOc1ccc(C(=O)Nc2cccc(-c3nc4ccccc4o3)c2C)cc1 | 76%
COc1cccc(-c2nc3c(C#N)c[nH]n3c2NC2CCCC2)c1OC | 64% (active)
CC(C)Oc1ccc(CNC(=O)c2sc3ncccc3c2-n2cccc2)cc1 | 46% (active)
COc1nnc(-c2ccc(N3CCCCC3)c(NC(=O)c3ccccc3)c2)c2ccccc12 | 0% (active)
CCOC(=O)c1c(C)oc2nc(C)nc(Nc3cccc(OC)c3)c12 | 78%
COc1ccc(Cc2nnc(C(=O)NCCCN3CCN(c4ccccc4F)CC3)o2)cc1OC | 78%

Compound | survival
COc1ccc(C(=O)N2CC(=O)Nc3ccc(C)cc3C2c2ccccc2)cc1OC (stereo not drawn) | 61%
CC(C)c1noc(-c2ccccc2OCC(=O)Nc2cccc([N+](=O)[O-])c2)n1 | 62%
CC(C)CN(CCNC(=O)c1cc(=O)[nH]c2ccc(S(=O)(=O)N3CCCCCC3)cc12)CC(C)C | 86%
Cc1nnc(SCc2ccccc2Cl)c2cc3occc3n12 | 74%
COc1ccccc1-c1noc(-c2ccc(NC3CCCCC3)c([N+](=O)[O-])c2)n1 | 41% (active)
O=C(NCCSCc1ccccc1)C1CCN(S(=O)(=O)Cc2ccccc2)CC1 | 66%
Cc1cccc(N2CCN(c3ncnc4c3nc3n4CCCCC3)CC2C)c1 (stereo not drawn) | 101%
Cc1ccc(-n2nc(CO)c(C(=O)NCCO)n2)cc1 | 82%
CC1CCCCN1CCCNC(=O)Cn1ncc2c([nH]c3ccccc32)c1=O (stereo not drawn) | 124%
COc1cccc(-c2nc(SCC(=O)NC3CCCC3)c(-c3ccc(C)cc3)[nH]2)c1 | 107%
Cc1cc(-c2nc3ncccc3o2)ccc1NC(=O)COc1ccc(C(C)(C)C)cc1 | 32% (active)
C/C(=N\NC(=O)CNc1ccccc1)c1ccccc1 | 85%
O=C(Nc1sc2c(c1C(=O)NCC1CCCO1)CCCC2)c1cc(=O)c2ccccc2o1 (stereo not drawn) | 50%
CCC1CCCCN1C(=O)Cn1c(=O)n(CCCCCC(=O)NCc2ccccc2)c(=O)c2sccc21 (stereo not drawn) | 69%
COc1cc(NC(=O)CSc2nc(-c3ccco3)cc(C(F)(F)F)n2)cc(OC)c1OC | 54%
COCCCNC(=O)c1ccc2c(c1)nc(C)n2-c1cccc(C)c1 | 69%
O=C(Nc1ccccc1Cl)c1sc2cccc(Cl)c2c1Cl | 63%
O=C(Nc1ccc(Br)cc1)C1CCCN(S(=O)(=O)c2ccc(Br)s2)C1 (stereo not drawn) | 82%
CCOC(=O)c1c(NC(=O)/C=C/c2ccc(OCC)cc2)sc(C)c1C | 50%
Cc1nc2ccc(S(=O)(=O)CCC(=O)Nc3ccc(C(C)C)cc3)cc2s1 | 50%
Cc1ccc(-n2cc(C(=O)OCc3ccc(Cl)cc3)c3ccccc3c2=O)cc1 | 67%

Compound | survival
CCOC(=O)c1cc2c(=O)n3ccccc3nc2n(CC2CCCO2)c1=NC(=O)c1cccc(C(F)(F)F)c1 (stereo not drawn) | 97%
Cc1ccc(-n2nnc(-c3nc(-c4cccs4)no3)c2N)c(C)c1 | 101%
COc1ccccc1CNC(=O)Cn1ncc2c(=O)oc3ccc(C)cc3c21 | 78%
COc1cccc(CNC(=O)c2cc3c(=O)oc4ccc(C)cc4c3s2)c1 | 73%
CCCCC1CCC(C(=O)N2CC(=O)Nc3ccc(Br)cc3C2c2ccc(F)cc2)CC1 (stereo not drawn) | 55%
Cc1ccc(CN(Cc2cccn2-c2nnc(N3CCCC3=O)s2)C(=O)Nc2ccccc2Cl)cc1 | 104%
CCOc1ccc(C2c3c(-c4ccccc4O)n[nH]c3C(=O)N2Cc2ccncc2)cc1 (stereo not drawn) | 68%
COc1cccc(-c2nnc3n(Cc4ccc(F)cc4)c(=O)c4ccccc4n23)c1 | 84%
O=C(O)c1ccc2oc(=O)n(Cc3ccccc3)c2c1 | 94%
COc1cc(NC(=O)CCCN2C(=O)CCn3nc(-c4cn(C)c5ccccc45)cc32)cc(OC)c1 | 126%
COC(=O)c1c(SC)nc2ccccc2c1OCc1ccc(C)cc1C | 46% (active)
O=C(Cn1ncc2c3ccccc3n(Cc3ccc(Cl)cc3)c2c1=O)N1CCCCCC1 | 84%
Cc1ccc(-n2ncc(C(=O)NCc3cccs3)c2C2CCN(C(=O)OC(C)(C)C)CC2)cc1C | 91%
Cc1ccc(-c2cc(C(=O)Oc3ccccc3)c3cc(C)ccc3n2)cc1 | 76%
COc1ccccc1CNC(=O)CCS(=O)(=O)c1ccc2c(c1)CC(C)N2C(=O)C1CC1 (stereo not drawn) | 8% (active)
CCNS(=O)(=O)c1ccc(NC(=O)CSc2nc(-c3ccco3)cc(C(F)(F)F)n2)cc1 | 36% (active)
CC1=C(C(=O)Nc2cccc(Cl)c2C)C2(CCCCCC2)OC1=O | 0% (active)
CC(C)(C)OC(=O)N1CCC(c2c(C(=O)NCc3ccccc3)cnn2-c2ccc(F)cc2)CC1 | 128%
CCOc1ccc(CCNC(=O)C2Cc3ccccc3N2C(=O)CC)cc1OCC (stereo not drawn) | 93%
Cc1cccc(C(=O)Nc2ccc(S(=O)(=O)N3CCC(c4nc5ccccc5s4)CC3)cc2)c1 | 40% (active)
Cc1ccc(N2CC(NC(=O)c3ccc(Br)o3)CC2=O)cc1C (stereo not drawn) | 37% (active)
